Test results as given in PubChem BioAssay AID1778 (Sanford-Burnham Center for Chemical Genomics, 2009).
In all, about 290,000 compounds went through this assay and about 260 (0.09%) were called active. This is one part of a sample in which actives are shown more often than they occur. Potency and affinity values are given separately. Unmarked numbers belong to inactive results. Cut-off read from the data, not from the text of the source: active = inhibition above about 50%; inactive = the rest.

Target: Kappa-type opioid receptor (Homo sapiens) (UniProt P41145)
Sequence (P41145 whole entry, looked up): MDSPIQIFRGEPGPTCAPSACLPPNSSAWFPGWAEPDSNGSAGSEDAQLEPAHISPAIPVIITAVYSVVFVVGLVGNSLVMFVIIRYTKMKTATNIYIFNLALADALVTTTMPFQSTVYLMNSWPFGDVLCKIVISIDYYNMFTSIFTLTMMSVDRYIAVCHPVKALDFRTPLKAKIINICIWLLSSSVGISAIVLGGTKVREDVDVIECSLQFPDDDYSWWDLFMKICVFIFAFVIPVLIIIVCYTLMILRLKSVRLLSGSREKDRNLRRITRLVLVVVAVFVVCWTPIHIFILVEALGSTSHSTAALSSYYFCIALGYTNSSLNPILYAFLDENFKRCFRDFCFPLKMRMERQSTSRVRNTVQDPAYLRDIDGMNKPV
Experiment: KOR antagonists, beta-arrestin recruitment, cell-based, luminescence, uHTS (AID 1778)
Conditions: antagonist mode, active compounds read high; at 10 µM unless noted

| SMILES | inhibition |
| --- | --- |
| CC1CCCCN1C(=O)COc1ccccc1F (stereo unspecified) | -32.6% [at 20 µM] |
| O=C(NC1CC2CCCC(C1)N2Cc1ccc(F)cc1)c1ccc(F)cc1 (stereo unspecified) | 13.6% [at 20 µM] |
| O=C(Nc1nnc(C2=COCCO2)o1)c1cccc(C(F)(F)F)c1 | 16% |
| COc1ccccc1-c1ccc(Nc2cccc(C(F)(F)F)c2)nn1 | -2.2% |
| O=C(Cn1ncc2ccccc21)N1CCc2ccccc21 | 1.2% |
| CCOC(=O)c1cnn(-c2nc(SC)nc3sc4c(c23)CCCC4)c1N | 5.6% |
| CNC(=S)N1N=C(c2ccc(C)cc2)CC1c1ccc(N(C)C)cc1 (stereo unspecified) | 7.7% |
| Oc1ccc(/C=N/Nc2ccnc3cc(Cl)ccc23)c(O)c1 | 3.8% |
| COc1ccc(N2CCN(C(C)C(=O)N3CC(C)OC(C)C3)CC2)cc1 (stereo unspecified) | -2.4% |
| O=C(Nc1cccc(C(F)(F)F)c1)Oc1ccc(Cl)c2cccnc12 | 65.4% (active) |
| C/C(=N/NC(=O)c1cc2ccccc2cc1O)c1ccco1 | 17% |
| COc1ccc(CCN2C(=O)C(Oc3ccccc3)C2c2ccc3c(c2)OCO3)cc1 (stereo unspecified) | -53.4% |
| Cc1ccc(C(=O)CC(=O)c2ccccc2)cc1 | -30.1% [at 20 µM] |
| CCOC(=O)N1CCN(C(=O)COc2cccc3c2CCN(Cc2cccc(C)c2)C3=O)CC1 | 8% |
| COc1cc(/C=C/c2ccc3c(Br)cc(Br)c(O)c3n2)ccc1O | 57.8% (active) |
| COc1ccc(CNC(=O)C2CCC(=O)N(CCCN3CCCC3=O)C2)c(OC)c1 (stereo unspecified) | -21.5% |
| O=S(=O)(Nc1cccc2ccccc12)c1cccs1 | 2.3% |
| C/C(=N\Nc1nc2ccccc2[nH]1)c1ccc(Cl)s1 | 20.9% |
| COCc1nnc(NC(=O)c2ccc(NC(C)=O)cc2)s1 | 21% |
| C=CCNC(=S)N/N=C(\C)c1cccnc1 | 3.5% |
| CCCc1nc2sc3c(=O)[nH]cnc3c2c2c1CCCC2 | -21.3% |

| SMILES | inhibition |
| --- | --- |
| CCCCCn1c(SCCCC)nc2c1c(=O)[nH]c(=O)n2C | -43.8% |
| CCNc1nc(Oc2ccc(C(=O)OC)cc2)nc(SC)n1 | 1.5% |
| O=C(CSc1nc2ccsc2c(=O)n1CC1CCC(C(=O)O)CC1)c1ccc(F)cc1 (stereo unspecified) | 18.5% |
| COc1cc(C(=O)N/N=C(\C)c2ccccn2)cc(OC)c1OC | -6.4% |
| COc1ccc(OC)c(NC(=O)Nc2ccc3c(c2)OCO3)c1 | -10.5% |
| CC(CN1CCN(C)CC1)OC(=O)c1ccccc1 (stereo unspecified) | -12.4% |
| Cc1ccc(NC(=O)CC(C)CC(=O)NCc2ccccc2)cc1Cl (stereo unspecified) | -17.8% |
| O=C(NNc1nc2c(F)cc(F)cc2s1)c1ccccc1 | 30.3% |
| Cc1csc(NC(=O)CCCc2cccs2)n1 | 1.1% |
| O=C(Oc1ccc(Cl)c2cccnc12)c1cccc([N+](=O)[O-])c1 | -2.7% |
| CC1(C)CC(=O)C(/C=N/c2ccccn2)=C(O)C1 | 40.5% |
| Cc1ccc(NC(=S)NCCCN2CCOCC2)cc1 | 6.6% |
| COC(=O)c1cc(C(=O)NCC2CCCCC2)cc([N+](=O)[O-])c1 | 7.5% |
| COCCN=c1scc(-c2cc(OC)c(OC)c(OC)c2)n1/N=C/c1c(C)[nH]c2ccccc12 | 26.6% |
| CCOC(=O)c1cc(-c2ccc(N3CCOCC3)cc2)nn1-c1ccc(F)cc1F | 21.8% |
| O=C(N/N=C/c1cc(Br)cc([N+](=O)[O-])c1O)c1ccc(NC(=O)c2ccc(F)cc2)cc1 | -22.2% |
| CCOC(=O)N1CCN(c2cc(NCCC(=O)O)c3c4c(onc24)-c2ccccc2C3=O)CC1 | -32.6% |
| COc1ccc(NC(=O)C2CC(=O)N(c3ccccc3C)C2)c(OC)c1 (stereo unspecified) | -5% |
| Cc1sc2nc(-c3ccccn3)[nH]c(=O)c2c1-c1ccccc1 | 49.2% |
| Cc1nc(-c2noc(-c3ccc(Cl)cc3)n2)c(C(F)(F)F)o1 | 31.9% |
| Oc1c(N=Nc2ccc(F)cc2)ccc2ccccc12 | 7.2% [at 20 µM] |

| SMILES | inhibition |
| --- | --- |
| CCOc1ccc(S(=O)(=O)N(C)CC(=O)NCc2ccco2)cc1 | 5% |
| Cc1c(Nc2cc(N3CCOCC3)c3nonc3c2[N+](=O)[O-])c(=O)n(-c2ccccc2)n1C | 25.4% |
| Cc1ccc(Cc2cnc(N3C(=N)SC(C)C3=O)s2)cc1 (stereo unspecified) | 88.5% (active) |
| COC(=O)c1sc(N)c(C(=O)OC)c1CSc1nnnn1C | -5.2% |
| CSc1ccc(NC(=O)N2CC=C(n3c(=O)[nH]c4ccccc43)CC2)cc1 | 90.6% (active) |
| CCOc1cc(CNC2CCCC2)cc(Cl)c1OCc1ccc(F)cc1 | -17.1% |
| CC(=O)c1cc2c(ccc3ccccc32)oc1=O | -8.6% |
| COc1cc(NC(=O)CN2C(=O)CN(C)C2=O)c(C)cc1[N+](=O)[O-] | -7.1% |
| CC(C)(C)NC(=O)c1cc(NC(=O)c2cccs2)cc(NC(=O)c2cccs2)c1 | -34.4% |
| Oc1[nH]c2ccccc2c1N=NC(=S)NCC1CCCO1 (stereo unspecified) | -22% |
| CNc1ncnc(Sc2ccc(Cl)cc2)c1[N+](=O)[O-] | 8.9% |
| Cc1nc(Cl)c(Cl)n1CCOc1ccccc1 | -4.6% |
| O=C(O)c1ccc(Nc2cc(Cl)c3nonc3c2[N+](=O)[O-])cc1 | 27.4% |
| COc1ccc(N)c2c1C(=O)c1ccccc1C2=O | 20.4% |
| Cc1ccc(NS(=O)(=O)c2cccc3cccnc23)c(Cl)c1 | 19.4% |
| CN(CC(=O)Nc1ccc(F)c(F)c1F)C(=O)c1ccc(=O)[nH]c1 | 31.4% |
| COc1ccc(OC)c(NC(=O)c2cc3sccc3n2C)c1 | 9.4% |
| COc1cc(-c2[nH]ncc2CN2CCN(Cc3cccs3)CC2)cc(OC)c1OC | -18.5% |
| COc1ccc(OC)c(N2C(N)=C(C#N)C(c3ccc(OC)c(O)c3)C3=C2CC(C)(C)CC3=O)c1 (stereo unspecified) | 16.3% |
